Laboratory results taken from PubChem BioAssay (Tox21).
Records with an inconclusive call do not appear. Values without a mark were called inactive. Calls follow the shape of the full dose curve.

Biological target: Acetylcholinesterase (Homo sapiens) (UniProt P22303)
Assay: Acetylcholinesterase (AChE) small molecule antagonists: fluorescence cell-based qHTS assay (AID 1347398); also: nearly all actives have a fitted effect of over 50% in size
Conditions: SH-SY5Y cells; Potency: AChE activity; outcome: AChE activity; series mostly up to 115 µM; activity change, negative = inhibition: at the top concentration
From the text: National Center for Advancing Translational Sciences [NCATS]
Division of Preclinical Innovation [DPI]
U.S. Environmental Protection Agency [EPA]
National Institutes of Environmental Health Sciences [NIEHS]
National Toxicology Program [NTP]
U.S. Food and Drug Administration [FDA]
Acetylcholinesterase (AChE) is the primary cholinesterase in the body that hydrolyzes a key neurotransmitter, acetylcholine. Inhibition of AChE activity can lead to neurotoxicity. Known inhibitors of AChE include organophosphorous pesticides (OP), chemical warfare agents, drugs, and various phytochemicals.
A homogenous cell-based assay using Amplitetrade mark Fluorimetric Acetylcholinesterase Assay Kit *Green Fluorescence* (AAT Bioquest, Sunnyvale, CA) was used to evaluate the chemicals in the Tox21 10K library that inhibit AChE activity. The assay uses Thiolite Green to quantify the thiocholine produced from the hydrolysis of acetylthiocholine by AChE from the SH-SY5Y cells. AChE can hydrolyze acetylthiocholine to create thiocholine. Thiolite Green is fluorescent when reacting with thiocholine. It has spectral properties similar to those of fluorescein. The fluorescence intensity of Thiolite Green is used to measure AChE activity. Its signal can be easily read by a fluorescence microplate reader at Ex/Em = 490/520 nm.
Tox21 Assay Protocol Summary:
For cell-based AChE assay, 2,000 SH-SY5Y cells in 4 uL/well were dispensed into black, clear-bottom 1536-well plates using a Multidrop Combi (Thermo Scientific) dispenser. The assay plates were incubated overnight at 37 C to allow cells to attach to the wells, followed by the transfer of 23 nL compound or DMSO (vehicle control) by a Pintool station (Wako Automation, CA). The plates were incubated for 30 min at 37 C and 5% CO2, followed by the addition of 4 uL of detection cocktail solution (ThioliteGreen, acetylthiocholine) into each well using Flying Reagent Dispenser (Beckman Coulter, CA) and then following 40 min incubation at room temperature. Fluorescent intensity (Ex/Em = 490/520 nm) was measured using an Envision plate reader (PerkinElmer, MA).
% is scaled to controls: 0 for no effect and ±100 for the full control effect.

Sequence of Acetylcholinesterase (Homo sapiens) (P22303 whole entry, looked up): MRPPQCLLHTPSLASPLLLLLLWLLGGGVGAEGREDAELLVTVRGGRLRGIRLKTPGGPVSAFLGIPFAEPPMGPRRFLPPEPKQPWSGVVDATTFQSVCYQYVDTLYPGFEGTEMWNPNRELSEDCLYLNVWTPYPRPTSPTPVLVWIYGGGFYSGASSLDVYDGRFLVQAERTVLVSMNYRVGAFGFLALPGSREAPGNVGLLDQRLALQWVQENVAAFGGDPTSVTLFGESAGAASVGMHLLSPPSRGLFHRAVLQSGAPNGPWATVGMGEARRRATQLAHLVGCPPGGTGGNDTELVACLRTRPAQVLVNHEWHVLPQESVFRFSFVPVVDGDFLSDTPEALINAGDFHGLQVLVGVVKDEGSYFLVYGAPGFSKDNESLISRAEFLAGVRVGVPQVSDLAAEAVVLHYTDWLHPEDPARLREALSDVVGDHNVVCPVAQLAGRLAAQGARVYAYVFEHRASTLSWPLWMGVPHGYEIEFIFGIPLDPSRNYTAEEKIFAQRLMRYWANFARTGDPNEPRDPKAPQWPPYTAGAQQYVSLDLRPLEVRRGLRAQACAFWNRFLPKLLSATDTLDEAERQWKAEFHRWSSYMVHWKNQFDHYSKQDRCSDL

Row | Compound | activity change, negative = inhibition
1 | CCc1cccc(C)c1 | 1.74%
2 | Cc1cccc(N(C)C)c1 | 3.25%
3 | CC(=O)c1ccc2c(c1)[C@H](NC(=O)c1ccc(F)cc1)[C@@H](O)C(C)(C)O2 | -0.0498%
4 | C=CN1CCCCCC1=O | 1.05%
5 | CCCCOc1ccc(N)cc1 | 0.28%
6 | Cc1ccc(C2OC[C@@H]3OC(c4ccc(C)cc4)O[C@H]([C@H](O)CO)[C@@H]3O2)cc1 (stereo not given in full) | 2.7%
7 | c1ccc(CCCc2ccccn2)cc1 | -3.72%
8 | CC(C)O | -5.79%
9 | Nc1cccc2c(N)cccc12 | -6.24%
10 | c1ccc2occc2c1 | -0.468%
11 | O=C(O)/C=C/c1ccc(/C=C/C(=O)O)cc1 | -17.4% [at 53.7 µM]
12 | CCCCC(CC)COP(=O)(O)O (stereo not given) | -8.91%
13 | CCCCCCCCCCCCCCCCCl | -0.0126% [at 23.8 µM]
14 | CCc1cc(C2=C(C(=O)O)N(c3ccccc3C(F)(F)F)S(=O)(=O)c3ccccc32)cc2c1OCO2 | -6.71%
15 | O=C(OOC(=O)c1ccccc1)c1ccccc1 | 7.9% [at 53.7 µM]
16 | CC(=O)OCC(=O)[C@@]1(O)[C@H](OC(C)=O)C[C@H]2[C@@H]3CCC4=CC(=O)C=C[C@]4(C)[C@@]3(F)[C@@H](O)C[C@@]21C | 1.75% [at 53.7 µM]
17 | c1csc(SSc2cccs2)c1 | -11.4%
18 | Cc1ccccc1C | 0.802%
19 | COC(=O)c1ccc(OC)cc1 | -1.09%
20 | CCCCCCCCCCCCCC(=O)OCC(O)CO (stereo not given) | -12.6%

Row | Compound | activity change, negative = inhibition
21 | N#Cc1cscn1 | -1.16%
22 | CCOC(=O)C(C)O (stereo not given) | 4.93%
23 | COc1ccccc1N1CCN(CCCNc2cc(=O)n(C)c(=O)n2C)CC1 | 5.61% [at 53.7 µM]
24 | C=CC(C)(CCC=C(C)C)OC=O (stereo not given) | -4.21%
25 | CCCCC | -18.1%
26 | CCCCCCc1ccc(N)cc1 | 10.5%
27 | CCC(C)(CCC(C)C)C(=O)O (stereo not given) | 1%
28 | CC(Cc1ccccc1)(NC(=O)CN)c1ccccc1 (stereo not given) | -3.83% [at 53.7 µM]
29 | Cc1ccnc(N)c1 | 3.95%
30 | CC(C)=CCC/C(C)=C/C#N | 0.328%
31 | CC(=O)C(C)=O | 0.823%
32 | Nc1cc(Cl)c(O)c(Cl)c1 | -15.1%
33 | CCc1cccc(C)c1N(C(=O)C(=O)O)C(C)COC (stereo not given) | 5.24%
34 | CCCCCCCCCCOCC(O)CN (stereo not given) | -7.09% [at 53.7 µM]
35 | O=C1c2ccccc2S(=O)(=O)N1CCCCN1CCN(c2ncccn2)CC1 | -27% [at 53.7 µM]
36 | CC(=O)Nc1ccc(S(=O)(=O)Nc2cc(C)on2)cc1 | 10.3% [at 53.7 µM]
37 | Cc1cccc(Br)c1 | -1.85%
38 | CCCCCCCCCCCCCCCCCC(=O)OCCCCCCCCCCCCCC(C)C | -1.87%
39 | CCOc1ccccc1OCC | 0.993%
40 | COC(C)OC | 1.04%
